Test results reported in PubChem BioAssay (NCI).
The panel holds about 83,000 compounds, 20% with a hit somewhere; the sample as a whole holds those more often.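 The test compound was applied at a single concentration to cells in 96-well plates for 48 hours, and percent growth was recorded.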 Unmarked numbers belong to inactive results. Activity calls are given as the source filed them. How the source made its calls: active means growth percent below 10; inactive means the rest.

What follows are compounds tested on SF-539 CNS (assay: NCI-60 one-dose screen, 48 h (100 = growth as untreated, 0 = no growth, -100 = all killed)). Conditions: 10 µM unless noted.

Going from `S=C(Sc1ccc(Cl)cc1)Sc1ccc(Cl)cc1` to `S=C=Nc1ccc2ccccc2c1`, the growth rises from 37.6% to 99.9%.

Going from `O=C(O)c1ccc([N+](=O)[O-])cc1S(=O)(=O)O` to `COC(=O)c1cccc([N+](=O)[O-])c1`, the growth falls from 107% to 98.5%.

Compared with `O=C(O)CC1=CCCCC1`, `O=C1C=C[C@H](O)[C@@]2(CO)O[C@@H]12` is lower in growth: 98.4% for the first, 70.1% for the second.

Going from `NC(=O)NCCO` to `CCOC(=O)C(=O)CC(=O)c1ccccc1`, the growth falls from 103% to 100%.

First: O=C(O)C1CCCN1C(=O)OCc1ccccc1 (centres undefined)
Second: O=C(OCC1CCCO1)c1ccc([N+](=O)[O-])cc1 (centres undefined)
The growth of the first is higher: 107% for the first, 102% for the second.

Going from `C=CC(C)(C)n1cc(C2=C(O)C(=O)C(c3cn(C(C)(C)C=C)c4ccccc34)=C(O)C2=O)c2ccccc21` to `CC(CC(CCC(=O)O)(c1ccccc1)c1ccccc1)N(C)C` (centres undefined), the growth rises from 76.6% to 95.1%.

First: O=Cc1ccc(F)cc1
Second: CC(=O)N(C(C)=O)c1ccc(C)cc1
The growth of the first is higher: 101% for the first, 98% for the second.

First: CC1CC2C3CCC4=CC(=O)CCC4(C)C3CCC2(C)C1(O)C(=O)CO (centres undefined)
Second: CC1(C)C2CCC1(C)C1(C2)OCCS1 (centres undefined)
The growth of the first is higher: 107% for the first, 94.1% for the second.

First: COc1ccc(Br)c2c1C(=O)CC2
Second: O=c1n(CC2CO2)c(=O)n(CC2CO2)n1CC1CO1 (centres undefined)
The growth of the first is higher: 106% for the first, 18.8% for the second.

`Cc1ccc(S(=O)(=O)Oc2ccc3sc4c(CO)ccc(NCCN(C)C)c4c(=O)c3c2)cc1` was tested, and the growth was -93.1% [100 µM] (active).
